From PubChem BioAssay (NCI)
About 79,000 compounds went through this panel and 15% of them were active in at least one assay; those are over-represented in the sample as a whole. Activity calls are given as the source filed them. Cut-off read from the data, not from the text of the source: active = growth inhibition above about 70%; inactive = the rest.

Key:
[1] = NCI Yeast Anticancer Drug Screen. Data for the rad50 strain (AID 155);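 note: 0% = growth of vehicle-only cultures of the same strain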; conditions: S. cerevisiae rad50 strain growth inhibition; at 50.0 µM; stronger effect = higher value
Summary of the method: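 Readout: growth inhibition relative to vehicle-treated cultures. Compound exposure was carried out in a genetically defined yeast strain deficient in DNA damage repair.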

[2] = NCI Yeast Anticancer Drug Screen. Data for the mec2-1 strain (AID 157); conditions: S. cerevisiae mec2-1 strain, at 50.0 µM, stronger effect = higher value
Summary of the method: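 Readout is yeast growth inhibition, normalised to vehicle-treated controls, in the mec2-1 strain exposed to compound.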

[3] = NCI Yeast Anticancer Drug Screen. Data for the sgs1 mgt1 strain (AID 161);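 note: 0% = growth of cultures given vehicle only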; conditions: S. cerevisiae sgs1 mgt1 strain, at 50.0 µM, stronger effect = higher value
Summary of the method: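 Percent growth inhibition was derived by comparing compound-exposed mutant yeast with vehicle-exposed cultures. The strain carries alterations in DNA damage repair.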

[4] = NCI Yeast Anticancer Drug Screen. Data for the cln2 rad14 strain (AID 165);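 note: 0% = growth equal to vehicle treated cultures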; conditions: S. cerevisiae cln2 rad14 strain, at 50.0 µM, stronger effect = higher value
Summary of the method: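 Relative to vehicle controls, growth inhibition of compound-treated cln2 rad14 yeast was recorded.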

[5] = NCI Yeast Anticancer Drug Screen. Data for the bub3 strain (AID 167); conditions: S. cerevisiae bub3 mutant strain, at 50.0 µM, stronger effect = higher value
Summary of the method: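 Readout: yeast growth inhibition, expressed relative to vehicle-only wells. The test organism is a mutant strain from a panel with lesions in DNA repair or checkpoint genes.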

[6] = NCI Yeast Anticancer Drug Screen. Data for the mlh1 rad18 strain (AID 175); conditions: S. cerevisiae mlh1 rad18 strain growth inhibition; at 50.0 µM; stronger effect = higher value
Summary of the method: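 Test agents were incubated with a yeast strain of defined genotype (DNA damage repair defect). Inhibition of growth was derived by comparison with vehicle-exposed cultures.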

Measured: growth inhibition

CC(=O)OC1OC(CS[As](C)C)C(OC(C)=O)C(OC(C)=O)C1OC(C)=O (stereo not given)
inactive: [1] 58.6% | [2] -3.05% | [3] 54.8% | [4] 28.7% | [5] 17.6% | [6] 52.5%

COC1CC2C=CC3C4OC2(/C(C)=C/C(C)C(C(C)O)OC1=O)C3C(O)C(C)C4OC(=O)c1ccc[nH]1 (stereo not given)
inactive: [1] 14.7% | [2] 6.35% | [3] 13.3% | [4] 10.7% | [5] -2.85% | [6] 14.1%

C[N+](C)(C)CC1CCCC(C[N+](C)(C)C)C1=NO (stereo not given)
inactive: [1] 24.9% | [2] 12.1% | [3] -4.85% | [4] 19.7% | [5] -1.5% | [6] 20.6%

CN(c1ccccc1)c1nc(=[N+]2CCCC2)ss1
inactive: [1] 11.6% | [2] -1.3% | [3] -11.8% | [4] 0.9% | [5] 7.75% | [6] 24.6%

Nc1ccc(Sc2ccc(N)cc2)cc1
inactive: [1] 15.5% | [2] 0.35% | [3] -0.6% | [4] -53.1% | [5] -8.25% | [6] 23.1%

CC1(C)N=C(N)N=C(N)N1c1ccc(CCc2ccc(S(=O)(=O)F)cc2Cl)c(Cl)c1
active: [1] 99.4% | [2] 99.7% | [3] 99.7% | [4] 81.5% | [5] 99.2% | [6] 99.5%

CC(=[N-])CC(C)=O.CC(=[N-])CC(C)=O.[Cu+2]
inactive: [1] 14.9% | [2] 14.5% | [3] 10.8% | [4] -18.3% | [5] -4.4% | [6] 8.2%

O=[N+]([O-])c1ccc(/C=C/c2cc(Cl)ccc2S(=O)(=O)F)c(Cl)c1
inactive: [1] 2.6% | [2] -0.85% | [3] 6.8% | [4] 13.4% | [5] 12.9% | [6] -4.35%

CCOC(=O)CNCCC1(CC)C(=O)NC(=O)NC1=O
inactive: [1] -0.55% | [2] -8.2% | [3] 2.15% | [4] -37.2% | [5] -0.6% | [6] -12.8%

CN1CN(c2ccccc2)C2(CCN(CCC3COc4ccccc4O3)CC2)C1=O (stereo not given)
inactive: [1] -15.4% | [2] -10.3% | [3] -10.1% | [4] -1.4% | [5] -4.45% | [6] -1.35%

CC1=C(\C=C/C(C)=C/C=C/C(C)=C/C=C/C=C(C)\C=C\C=C(C)/C=C/C2=C(C)CCCC2(C)C)C(C)(C)CCC1
inactive: [1] 28.8% | [2] 9.35% | [3] 27.1% | [4] 26.4% | [5] 37.2% | [6] 45.5%

O=C1NC(=O)C(=Cc2ccco2)C(=O)N1
inactive: [1] -4.4% | [2] -26.4% | [3] -7.85% | [4] 5.65% | [5] -31.6% | [6] -3.3%

Cc1ccc(S(N)(=O)=O)cc1
inactive: [1] 22% | [2] -5.05% | [3] 5.8% | [4] -8.25% | [5] 12.8% | [6] 18.8%

COc1cc([As](=O)(O)O)c(OC)cc1N
inactive: [1] -9.7% | [2] 6.6% | [3] -0.9% | [4] -55.7% | [5] 5.5% | [6] -17.1%

CCC(=O)NCC1CCCN2CCCCC12 (stereo not given)
inactive: [1] -4.55% | [2] -8.35% | [3] -18.5% | [4] 2.65% | [5] 6.95% | [6] -22%

Cc1ccc(N2CCNCC2C)cc1 (stereo not given)
inactive: [1] 6.15% | [2] -13.2% | [3] -4.6% | [4] 8.95% | [5] -9.25% | [6] 11.2%

CN(C)c1ccc([N+](=O)[O-])c([N+](=O)[O-])c1
inactive: [1] -14.8% | [2] -12.5% | [3] -7.75% | [4] 7.95% | [5] -12.4% | [6] -3.05%

CN1CCCC1c1ccc[n+](C)c1 (stereo not given)
inactive: [1] -2.95% | [2] 1.85% | [3] 5.6% | [4] -8.65% | [5] 2.1% | [6] 3.35%

O=C(N/N=C/c1ccc(N(CCCl)CCCl)cc1)c1ccc(N(CCCl)CCCl)cc1
inactive: [1] 30.6% | [2] 4.65% | [3] 26.6% | [4] 37.8% | [5] 4.55% | [6] 7.9%

CCOC(=O)P(=O)(OCC)OCC
inactive: [1] 6.9% | [2] -37.2% | [3] -11% | [4] -1.2% | [5] 4.95% | [6] -1.1%

CCCOC(=O)C(C)(C)C(OP(OCCC)OCCC)=C(C)C
inactive: [1] -7.35% | [2] 4.35% | [3] -2.5% | [4] -0.9% | [5] 1.4% | [6] 3.3%

CCOC(=O)NP(=O)(Nc1ccc(C)cc1)Nc1ccc(C)cc1
inactive: [1] 6.2% | [2] -12% | [3] -0.3% | [4] 6.75% | [5] -9.55% | [6] -1.45%

CS(=N)(=O)CCC(N)P(=O)(O)O (stereo not given)
inactive: [1] -29.8% | [2] -37.6% | [3] 6.85% | [4] 13.9% | [5] -50.5% | [6] -27.9%

C=C(C)[C@H]1Cc2c(ccc3c2O[C@@H]2COc4cc(OC)c(OC)cc4[C@@H]2C3=O)O1
inactive: [1] 43.5% | [2] 19.2% | [3] 43.4% | [4] 27.8% | [5] 49.1% | [6] 52.8%

NC(=O)c1cc(N(CCBr)CCBr)c([N+](=O)[O-])cc1[N+](=O)[O-]
inactive: [1] 17.6% | [2] 1.25% | [3] 17.6% | [4] 14.2% | [5] 16.9% | [6] 9.3%

COc1ccc2c(c1OC(C)=O)C1=CC(=O)CCC13CCNC3C2 (stereo not given)
inactive: [1] 15.8% | [2] 6.7% | [3] -13.9% | [4] 27.2% | [5] -28.4% | [6] -24.3%

CC1C(C)(C)P(=O)(Oc2ccc3ccccc3c2)C1(C)C (stereo not given)
inactive: [2] 55.3% | [6] 56.6%
active: [1] 71.6% | [3] 84% | [4] 80.7% | [5] 94.4%

O=C1NC(=S)NC(=O)C1=Cc1ccccc1O
inactive: [1] -2.15% | [2] -16.9% | [3] -12.3% | [4] -32.4% | [5] -1.45% | [6] -31.2%

CC1[N-]C(/C=N/O)NC(C)N1.CC1[N-]C(/C=N/O)NC(C)N1.[Br][Ni+2][Br] (stereo not given)
inactive: [1] -14.9% | [2] -10% | [3] -22.3% | [4] -19% | [5] 0.65% | [6] -15.7%

Cc1ccc(C(=O)Nc2ccc(CP(=O)(O)O)cc2)cc1NC(=O)Nc1cc(C(=O)Nc2ccc(CP(=O)(O)O)cc2)ccc1C
inactive: [1] 3.55% | [2] -10.6% | [3] -30.1% | [4] 11.9% | [5] -29.1% | [6] 7.45%

CC(C)OP(=S)(Oc1ccc(Cl)cc1Cl)OC(C)C
inactive: [1] 20.9% | [2] -11.7% | [3] 31.9% | [4] 8.8% | [5] 21.2% | [6] 8%

CC1CC(C)OP(Oc2ccccc2)O1 (stereo not given)
inactive: [1] -24.6% | [2] 4.05% | [3] -21.8% | [4] -15.7% | [5] -7.15% | [6] -10.5%

CC(=O)[O][Sn]([CH2]C1CCCC1)([CH2]C1CCCC1)[CH2]C1CCCC1
active: [1] 99.3% | [2] 99.3% | [3] 99.4% | [4] 98.9% | [5] 99% | [6] 99.1%

O=S1(=O)OCCOS(=O)(=O)C1(Cl)Cl
inactive: [1] -32.6% | [2] -41.5% | [3] -18% | [4] -11.4% | [5] -31.6% | [6] -8.65%

CC(NC1=NCCO1)c1ccsc1 (stereo not given)
inactive: [1] 21.9% | [2] 12.6% | [3] 3.5% | [4] 14.8% | [5] 3.75% | [6] -24.1%

O=N[O-].O=N[O-].[Co].[NH-]CC[N-]CCO.[NH-]CC[N-]CCO
inactive: [1] 37.6% | [2] -0.7% | [3] 17.1% | [4] 14.9% | [5] 5.7% | [6] 7.55%

COC(=O)C(Cl)Cl
inactive: [1] 9.2% | [2] -17.1% | [3] -1.85% | [4] -47.9% | [5] -5.6% | [6] 14.1%

COP(=O)(Cc1ccc(/C=C/C#N)o1)OC
inactive: [1] -12.2% | [2] -3.1% | [3] -38.8% | [4] -22.1% | [5] 18.2% | [6] -10.2%

CCOP(O)(=S)OCC.[Sm]
inactive: [1] 1.65% | [2] -14.6% | [3] -7.65% | [4] -43.1% | [5] -17.9% | [6] -15.8%

NC(=O)c1cc([N+](=O)[O-])cc([N+](=O)[O-])c1N(CCCl)CCCl
inactive: [1] -3% | [2] -10.9% | [3] -15.4% | [4] -3.8% | [5] -8.95% | [6] -14.6%
